Experimental data taken from PubChem BioAssay AID504803 (The Scripps Research Institute Molecular Screening Center, 2011).
Screen size: about 340,000 compounds; about 1,700 (0.5%) were called active. This is one part of a sample in which actives are shown more often than they occur. No stated cut-off is given here; in the data, active means inhibition above about 36%; inactive means the rest.

Each molecule was assayed against Serine protease HTRA1 (Homo sapiens) (UniProt Q92743) (assay: HTRA1 serine protease inhibitors, primary screen, biochemical, fluorescence polarization, HTS (AID 504803;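 further: 0% = enzyme with DMSO and 100% = wells lacking enzyme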)). Details: recombinant HTRA1, FP-rhodamine activity-based probe, at 5.96 µM, hits give high values.
Sequence of Serine protease HTRA1 (Homo sapiens) (Q92743 whole entry, looked up): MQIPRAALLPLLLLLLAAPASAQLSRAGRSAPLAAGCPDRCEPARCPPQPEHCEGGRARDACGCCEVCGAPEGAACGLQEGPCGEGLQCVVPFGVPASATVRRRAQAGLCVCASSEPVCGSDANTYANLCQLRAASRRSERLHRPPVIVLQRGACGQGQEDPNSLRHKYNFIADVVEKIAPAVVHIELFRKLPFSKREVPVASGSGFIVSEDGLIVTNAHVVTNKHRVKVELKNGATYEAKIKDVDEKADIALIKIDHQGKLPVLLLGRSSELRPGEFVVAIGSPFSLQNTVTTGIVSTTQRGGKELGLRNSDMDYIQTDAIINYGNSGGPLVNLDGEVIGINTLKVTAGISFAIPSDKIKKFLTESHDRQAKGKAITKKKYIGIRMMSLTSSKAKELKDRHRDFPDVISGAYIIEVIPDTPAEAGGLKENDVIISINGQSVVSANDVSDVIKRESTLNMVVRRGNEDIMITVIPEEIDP

inhibition, inactive:
CCN(CC)CCN(C(=O)c1ccc2c(c1)CCCC2)c1nc2c(OC)cccc2s1 -19.6%
COc1cccc2cc(-c3cc(=O)oc4cc(C)c(O)cc34)oc12 -8.58%
CCCCCCNC(=O)O[C@H]1CN(C(=O)OC(C)C)N(C(=O)OC(C)C)[C@@H]2CN(S(=O)(=O)c3ccc(C)cc3)C[C@]12O -18.8%
O=S(=O)(NCCNS(=O)(=O)c1ccccc1)c1ccccc1 4.81%
O=C(C[C@H]1C[C@H]2c3cc(NS(=O)(=O)c4ccc(F)cc4)ccc3O[C@H]2[C@H](CO)O1)NCc1cc(F)ccc1F -9.74%
CCC(Oc1ccccc1)C(=O)OCC(=O)Nc1c(C)nn(-c2ccccc2)c1C (centres undefined) -6.47%
COc1ccccc1-c1n[nH]nc1C1=CC(=O)CC(C)(C)C1 3.87%
CC(C)CC1C(=O)N(Cc2cn(Cc3ccco3)nn2)CCS(=O)(=O)N1Cc1ccc(-c2ccc(Cl)c(Cl)c2)cc1 (centres undefined) -109%
Nc1nonc1-n1nnc(C(=O)N/N=C/c2c[nH]c3ccccc23)c1-c1ccccc1 -3.11%
O=C1[C@H]2[C@@H](c3ccc(C(F)(F)F)cc3)N[C@]3(CCCN(Cc4ccc(Br)cc4)C3=O)[C@H]2C(=O)N1Cc1ccccc1 -35.1%
COc1cccc(NC(=O)CN(C)C(=O)c2cc(Cl)nc3ccccc23)c1 0.82%
Cc1cc2cc3n(c2nn1)N=C(Cl)CC3 3.25%
Cc1ccc(/C=N/NC(=O)Cn2nc(C)c(Br)c2C)o1 -6.04%
Cc1ccn(CC(=O)NC2CCCN(Cc3ccccc3F)C2)n1 (centres undefined) 0.25%
O=C(C1CCCO1)N1CCN(C(=O)C23CC4CC(CC(C4)C2)C3)CC1 (centres undefined) 9.09%
CC(C)C1CCN(C(=O)C2CCC(=O)N(C3CCCCCC3)C2)CC1 (centres undefined) 4.4%
C[C@H](O)[C@@H]1C(=O)N2CCc3c([nH]c4ccccc34)[C@@H]2C[C@@H]1N(C)C(=O)Nc1ccc(F)cc1 -1.56%
Cc1cc([N+](=O)[O-])ccc1NS(=O)(=O)c1ccccc1 -0.9%
O=C(OCc1ccccc1)N1CCC2CC1c1ccc(-c3ccc4c(c3)OCO4)cc12 (centres undefined) -25%
COc1ccc(CN2C(=O)C(CC(=O)NCCCCc3ccccc3)CC(C(=O)N3CCOCC3)=C2C)cc1 (centres undefined) 5.2%
Cc1ccc(CN2CCN(c3ncccn3)CC2)c(C)c1 -5.09%
C[C@@H]1CN([C@H](C)CO)C(=O)CCCn2nncc2CO[C@@H]1CN(C)S(=O)(=O)c1cccc(C#N)c1 4.09%
Fc1ccccc1N=C1Nc2cccc3cccc1c23 -6.03%
O=C(COC(=O)/C=C/c1cccc(Cl)c1)NCCc1ccccc1 4.91%
COc1ccc2oc(=N)c(C(=O)Nc3ccc(Br)cc3)cc2c1 -1.93%
O=C1[C@H]2[C@@H](c3ccc(C(F)(F)F)cc3)N[C@]3(CCCN(Cc4ccc(Cl)cc4)C3=O)[C@H]2C(=O)N1Cc1ccccc1 -39.5%
C[C@@H]1CN([C@H](C)CO)S(=O)(=O)c2ccc(C#C[C@@H](C)O)cc2O[C@@H]1CN(C)Cc1ccc(-c2ccccc2)cc1 -54%
C[C@@H]1CN([C@@H](C)CO)S(=O)(=O)c2ccc(C#Cc3cccc(F)c3)cc2O[C@H]1CN(C)S(=O)(=O)c1cn(C)cn1 -25.7%
CNC(=S)NNC(=O)c1sccc1OCc1ccccc1 5.29%
O=C1c2ccccc2C(=O)c2c1cccc2N1CCN(CCO)CC1 9.89%
O=C(Nc1sc2c(c1-c1nc3ccccc3[nH]1)CCCC2)C1CC1 3.75%
C#CCN(C[C@@H]1[C@@H](OC(=O)NC2CC2)[C@@H](OC(=O)NC2CC2)Cn2c(=O)ccc(=O)n21)S(=O)(=O)c1ccc(C)cc1 -1.46%
CC1CCCN(CC(O)COCc2ccccc2)C1 (centres undefined) 1.82%
Cc1noc(C)c1S(=O)(=O)N(C)C[C@H]1OCCCC[C@@H](C)Oc2ccc(NC(=O)CCCN(C)C)cc2C(=O)N([C@H](C)CO)C[C@@H]1C 1.73%
COc1ccc(C(=O)Nc2cccc(/C=C(/CCC(=O)O)c3nc4ccccc4s3)c2)cc1 -96.2%
O=C(NN=Cc1ccccc1O)NN=Cc1ccccc1O 25.9%
COc1ccc(-c2ccc(CN3C(CC(C)C)C(=O)N(Cc4cn(CC5CCCCC5)nn4)CCS3(=O)=O)cc2)cc1 (centres undefined) -45.1%
Cc1ccc([C@H]2N[C@]3(CCCN(CC4CCCCC4)C3=O)[C@H]3C(=O)N(Cc4ccccc4)C(=O)[C@@H]23)cc1 -16.8%
CCN1C(=O)[C@H]2[C@@H](c3ccccc3)N[C@]3(CCCN(Cc4ccc(C)cc4)C3=O)[C@H]2C1=O -0.19%
NC(=S)NN=Cc1ccc(OC(=O)COc2cc(Cl)c(Cl)cc2Cl)cn1 -2.79%
CN1CCN(c2ccncc2S(=O)(=O)N2CCCC2)CC1 3.56%
Clc1ccc(CSc2nnc3c(n2)[nH]c2ccccc23)cc1 -20.7%
O=C(NCCS(=O)(=O)N1CCN(c2ccccc2)CC1)c1cc(=O)c2ccccc2o1 1.65%
CCn1c(SCC(=O)N/N=C/c2ccncc2)nc2ccccc21 4.65%
Cc1ccc(C=O)c([B-](F)(F)F)c1 4.92%
O=C1CC(NNc2ccccc2)C(=O)N1c1cccc(Cl)c1 (centres undefined) -8.57%
COc1cc(C)cc(CN2CCC(Cc3ccccc3)CC2)c1O 4.82%
CC(=O)Nc1ccc(NS(=O)(=O)c2ccc3c(c2)NC(=O)CC(=O)N3)cc1 6.8%
NC(=O)CSC1=Nc2ccccc2C2=NC(CCC(=O)NCc3ccc(F)cc3)C(=O)N12 (centres undefined) 1.09%
COc1ccc(-c2cnc3c(c2)C(=O)N([C@H](C)CO)C[C@@H](C)[C@H](CN(C)Cc2ccccc2)O3)cc1 -5.18%
CCCCN1C[C@H](c2ccc(Br)cc2)[C@@H](CC(=O)Nc2ccc(Br)cc2)C1=O -22.8%
COc1cc(NC(=O)C2=C(C)OCCS2)c(Cl)cc1C(=O)NCCCN1CCCC(C)C1 (centres undefined) -6.48%
Cc1ccc(/C=N/NC(=S)NC2CCCCC2)o1 5.44%
Nc1ccccc1-c1nc2ccncc2[nH]1 -6.2%
CCOC(=O)C1CCN(C(=O)c2ccc3c(=O)n4nc(Nc5ccccc5CC)sc4nc3c2)CC1 -34.2%
C[C@@H]1CN([C@H](C)CO)C(=O)CCCn2nncc2CO[C@@H]1CN(C)C(=O)OCc1ccccc1 -3.03%
O=C(NN=Cc1ccc2c(c1)CCC2)c1ccccc1O -0.46%
Cc1ccc(Nc2nc(Cl)c(C=O)s2)cc1 -8.62%
COc1ncnc2c1ncn2CCCNCCN1CCOCC1 0.71%
CC(C)[C@H](NC(=O)c1ccccc1F)C(=O)Nc1cccc(S(=O)(=O)N2CCOCC2)c1 0.83%
Cc1ccc(-c2nc3ccc(Cl)cn3c2Cc2ccccc2)cc1 -74.4%
CSc1ncnc2c1ncn2CCCNCc1cccs1 3.07%
CN(c1ccccc1)S(=O)(=O)c1ccc(C(=O)NCc2cccnc2)cc1 2.31%
CCCc1ccc(S(=O)(=O)N2CCN(C(=O)c3cc(C)on3)CC2)cc1 -2.05%
CCC(CO)Oc1cc(NC(=O)c2ccc(Cl)cc2)c2ncn(C(C)C)c2c1 (centres undefined) 6.4%
C[C@@H]1CN([C@@H](C)CO)S(=O)(=O)c2ccc(-c3ccc(C(=O)N(C)C)cc3)cc2O[C@@H]1CN(C)Cc1ccccc1C(=O)O -0.74%
CC(C)c1ccc(C=NNc2ccc([N+](=O)[O-])cn2)cc1 -18.3%
COc1cc(C=NC2CCCCC2)ccc1O 0.85%
CC(CC(=O)N1CCN(c2ccccc2)CC1)c1ccccc1 (centres undefined) -0.5%

inhibition, active:
Oc1ccc2ccccc2c1N=Nc1nccs1 44.7%
COc1ccccc1C1=Nc2cccc3cccc(c23)N1 60.3%
Oc1ccc(N=Cc2sc3ccccc3c2Cl)cc1 65.8%
O=Nc1c(O)cc(O)c2ccccc12 42.4%
c1ccc2[nH]c(-c3nc4ccccc4[nH]3)nc2c1 80.8%
Brc1ccccc1C1Nc2cccc3cccc(c23)N1 59.2%
CCC(C)Cn1c(O)cc2nn(-c3nc4ccccc4s3)c(=O)c-2c1C (centres undefined) 61.1%
CCCN(CCC)C(=O)C1c2ccccc2Oc2ccccc21 38.1%
COc1cccc2c1C(=O)c1c(O)c3c(c(O)c1C2=O)CC(O)(C(C)=NNC(=O)c1ccc(Cl)c(Cl)c1)CC3OC1CC(N)C(O)C(C)O1 (centres undefined) 70.5%
NC1=CC(=O)C(=O)c2cccnc21 38.3%
O=C(N/N=C/c1sc(N2CCCCC2)nc1-c1cccs1)c1cccnc1 40.5%
CNC(=S)NNC(=O)c1oc2nc(-c3ccccc3)cc(-c3ccco3)c2c1N 51.7%
Cc1cc(/C=N/Nc2ccc([N+](=O)[O-])cn2)c(C)n1-c1cccc(C(=O)O)c1 40.5%
COc1ccc(/C=C/C(=O)c2cc(Br)ccc(=O)c2O)cc1 61%
O=c1ccc2c(-c3ccccc3S(=O)(=O)O)c3ccc(O)c(O)c3oc-2c1O 37.8%
CCN1CCN(C(c2cccnc2)c2cc(Cl)c3cccnc3c2O)CC1 (centres undefined) 42%
Nc1ccc(Nc2ccccc2)cc1 69%
CC(C)C1N=C2c3ccccc3N=C(SCC(=O)c3ccc(O)c(O)c3)N2C1=O (centres undefined) 59.3%
COc1cccc2sc(NNC(=O)c3nc4ccccc4s3)nc12 39.4%
Cn1c(SCC(=O)N/N=C/c2ccc(O)c(O)c2)nc2ccccc21 41.2%
